Source: PubChem BioAssay (National Center for Advancing Translational Sciences (NCATS))
A selection: hits, their analogues and other compounds. The true share with any hit is near 3.4%.
Tau ThT inhib – tau fibrillization inhibition (ThT binding); recombinant tau K18 P301L, heparin-induced fibrillization, ThT fluorescence; Potency, µM (doses to about 57.4 µM), actives largely listed as inhibitors; 270,000 tested, 2.1% active; P10636; further: nearly all actives have a fitted effect of over 55% in size
Target sequence (P10636 561-689 P618L limits assumed): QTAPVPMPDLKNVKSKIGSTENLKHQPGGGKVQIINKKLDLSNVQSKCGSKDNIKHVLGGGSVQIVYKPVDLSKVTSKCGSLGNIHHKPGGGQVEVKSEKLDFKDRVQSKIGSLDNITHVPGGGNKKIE
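Fibril formation assay: tau K18 P301L at 15 uM with trace Alexa 594 label, heparin inducer 20 uM, pH 7 sodium acetate buffer, 37 C for 6 hr; endpoint ThT signal.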
Tau FP inhib – inhibitors of human tau fibril formation; P10636; K18 P301L tau heparin fibrillization, Alexa594 FP, 6 h; Potency, µM (doses to about 57.7 µM), actives largely listed as inhibitors; 280,000 tested, 0.39% active; AID 1468; further: nearly all actives have a fitted effect of over 55% in size
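Heparin (20 uM) drove fibril formation of recombinant tau K18 P301L, 15 uM unlabeled with 0.24 uM Alexa 594 label, for 6 hr at 37 C in 100 mM sodium acetate pH 7. Fluorescence polarization (555/632 nm) read 1 hr after 30 uM ThT.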
Tau fluor counter – counter-screen for tau fibril formation inhibitors | tau K18 P301L (four-repeat tau fragment) Alexa594 fluorescence, heparin fibrillization | Potency, µM (highest dose often 57.7 µM) | 280,000 tested, 0.93% active; further: nearly all actives have a fitted effect of over 55% in size
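Human K18 P301L tau (15 uM unlabeled plus 0.24 uM Alexa 594-labeled, final) in 100 mM sodium acetate pH 7 was mixed with compound and 20 uM heparin and incubated 6 hr at 37 C.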
RGS12 GoLoco inh – blocks human Gai1 binding to RGS12 GoLoco peptide, red readout. P63096. Gai1:RGS12 GoLoco peptide FP, rhodamine, 10 min. Potency, µM (highest dose often 61.6 µM), most hits filed as inhibitors. 230,000 tested, 0.44% active; active means well fitted inhibition curve with a large enough effect, not every such curve was filed as active; inactive means no such curve, though single readings can be large or run the other way; further: nearly all actives have a fitted effect of over 30% in size
JMJD2E inh – blocks human JMJD2E demethylase activity; B2RXH2; JMJD2E catalytic domain, FDH-coupled NADH fluorescence (FDH is formaldehyde dehydrogenase); Potency, µM (top dose mostly 57.1 µM), most hits filed as inhibitors; 230,000 tested, 1.6% active; AID 2147; active means well fitted inhibition curve with a large enough effect, not every such curve was filed as active; inconclusive means small, poorly fitted or top-dose-only effect, or another doubt; inactive means no such curve, though single readings can be large or run the other way; further: nearly all actives have a fitted effect of over 50% in size
Target sequence (B2RXH2 1-337 limits assumed): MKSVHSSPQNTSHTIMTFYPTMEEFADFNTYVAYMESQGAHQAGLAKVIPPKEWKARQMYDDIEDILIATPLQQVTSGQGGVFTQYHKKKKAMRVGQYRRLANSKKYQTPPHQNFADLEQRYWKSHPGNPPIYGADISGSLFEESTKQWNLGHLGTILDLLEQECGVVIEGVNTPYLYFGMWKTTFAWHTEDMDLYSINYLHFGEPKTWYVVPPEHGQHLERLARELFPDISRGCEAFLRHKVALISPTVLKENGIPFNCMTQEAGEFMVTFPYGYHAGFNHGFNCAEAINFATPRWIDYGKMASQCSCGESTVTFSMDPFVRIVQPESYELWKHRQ
Hits are given with their value; – = inactive; ? = inconclusive; · = no result given; ! = a repeat was not active; [ ] = dose if it differs, or a comment. Unless noted, the call rests on the fitted dose curve; in most records, active means well fitted curve in the direction sought with a large enough effect; inconclusive means small, poorly fitted or top-dose-only effect, or another doubt; inactive means no such curve, though single readings can be large; an effect the other way counts as inactive or inconclusive.

SMILES | Tau ThT inhib | Tau FP inhib | Tau fluor counter | RGS12 GoLoco inh | JMJD2E inh
Cc1ccc(-c2noc(-c3nnn(CC(=O)Nc4cc(C)cc(C)c4)c3N)n2)cc1 | – | – | – | · | ·
COc1cc(C(=O)NCCSc2c(C)[nH]c3ccccc23)cc(OC)c1OC | ? | – | 25.1µM[quencher] | · | ·
COC(=O)c1ccc(-c2noc(CN(C)CCC3CCCCO3)n2)cc1 (centres undefined) | 11µM | – | – | – | –
Cc1cc(C)c(NC(=O)C2CCN(C(=O)N3CC(C)Oc4ccc(Cl)cc43)CC2)c(C)c1 (centres undefined) | – | – | – | · | ·
CCCc1ccc(/C=C2\C(=O)c3ccccc3C(O)=C2C(=O)OCC)cc1 | 31.6µM | ? | ? | – | 17.8µM
CC(=O)c1cc(NC(=O)c2ccc(C)cc2)c(=O)oc1C | 31.6µM | ? | – | – | ?
Cc1ccc(Cc2nc3ccccc3nc2SCC(=O)N2CCCCC2C)cc1 (centres undefined) | – | – | – | · | ·
CC(=O)Nc1ccc(NC(=O)CCc2c(C)nc3c(c(C)nn3-c3ccc(C)cc3)c2C)cc1 | – | ? | ? | · | ·
CCOC(=O)C1=C(C)N(c2ccccc2)C(=O)/C1=C\c1cccs1 | ? | – | – | – | –
O=C1CSC2(C(=O)N(Cc3ccccc3F)c3ccccc32)N1c1cccc(C(F)(F)F)c1 (centres undefined) | – | – | – | · | ·
COc1cc2c(cc1OC)-c1cc3nc4ccccc4nc3n1C(C)(C)C2 | ? | ? | ? | – | 4.47µM
Fc1ccc2[nH]c(-c3cccs3)cc2c1 | ? | ? | 11.2µM[quencher] | · | ·
COCCNC(=O)c1c[nH]c2ccc(S(=O)(=O)N3CCc4ccccc43)cc2c1=O | – | ? | ? | – | –
Cc1c(N2C(=O)/C(=C\c3ccccc3O)SC2=S)c(=O)n(-c2ccccc2)n1C | 32µM | ? | – | – | –
Cc1c2cccn2cc[n+]1C | – | – | – | 8.9µM | ?
O=[N+]([O-])c1ccc(O)c2ncccc12 | ? | ? | – | – | ?
Cc1cc(C)cc(NS(=O)(=O)c2ccc3[nH]cc(C(=O)NCc4ccccc4Cl)c(=O)c3c2)c1 | – | 3.16µM | ? | · | ·
CCN(CC)CCOC(=O)c1ccc(NC(=O)c2cc3c(=O)n(CC)c4ccccc4c3s2)cc1 | ? | ? | – | · | ·
Oc1ccc(-c2nc(-c3ccccc3)c(-c3ccc(Br)cc3)[nH]2)cc1 | 28µM | ? | 8.9µM[quencher] | · | ·
O=C(COc1ccc(F)cc1)Nc1nnc(S(=O)(=O)N2CCc3ccccc32)s1 | 2.82µM | – | – | · | ·
Oc1ccc(/C=N/Nc2nc(-c3ccc(Cl)cc3)cc(C(F)(F)F)n2)cc1 | 17.8µM | ? | 25.1µM[quencher] | – | –
Nc1ccc2nc(-c3ccc(O)cc3)sc2c1 | 7.9µM | – | ? | · | ·
O=C(O)c1ccc(N2C(=O)/C(=C/C=C/c3ccccc3)SC2=S)cc1 | ? | – | – | – | –
COc1ccc(C2c3c(n(C)c4ccccc34)C(=O)N2CC(=O)Nc2cccc(Cl)c2)cc1 (centres undefined) | – | ? | – | · | ·
CCOc1ccc(OCC)c(NS(=O)(=O)c2ccc3c(c2)CCCN3C(C)=O)c1 | – | – | – | · | ·
SMILES | Tau ThT inhib | Tau FP inhib | Tau fluor counter | RGS12 GoLoco inh | JMJD2E inh
Cc1c(Cl)cccc1NC(=S)N=Nc1c(O)n(CN2CCOCC2)c2ccccc12 | ? | – | 18µM[quencher] | – | –
COc1ccc(CNC(=O)CCc2c(C)nn(-c3ccc(N4CCCCC4)nn3)c2C)cc1 | – | – | – | · | ·
CC1CCC(C(C)C)C(OC(=O)COC(=O)c2cc(O)ccc2N)C1 (centres undefined) | – | ? | 11.2µM[quencher] | – | ?
COc1ccc(OC)c(/C=C2\S/C(=N/NC(=O)c3ccc4ccccc4c3)NC2=O)c1 | 8.9µM | – | ? | – | ?
CCOc1ccccc1NS(=O)(=O)c1c(-c2ccc(C)cc2)csc1C(=O)OC | – | ? | – | · | ·
Oc1ccc(-c2nc3ccccc3s2)c(O)c1 | – | – | ? | – | ?
Cc1cc(OC(=O)c2c(C)cc(O)cc2O)cc(O)c1C(=O)O | – | – | – | – | –
CCOC(=O)N1CCN(C(=O)c2oc3ccc(S(=O)(=O)N4CCCCC4)cc3c2C)CC1 | – | – | – | – | –
C(=C/c1ccccc1)/c1ccccc1 | · | · | · | – | ·
Oc1ccc2ccccc2c1N=Nc1ccccc1F | 16µM | – | ? | – | ?
COc1ccc(/C=C/C(=O)c2c(O)c(OC)c3occc3c2OC)cc1 | 4.47µM | – | ? | – | –
COC(=O)c1scc(-c2ccc(C)cc2)c1S(=O)(=O)N1CCN(c2cccc(OC)c2)CC1 | – | – | – | · | ·
c1ccc2c(Cc3c[nH]c4ccccc34)c[nH]c2c1 | ? | ? | 16µM![quencher] | – | –
Nc1ccc2cc3ccc(N)cc3nc2c1 | · | · | · | – | ·
O=C1/C(=C\c2ccc3c(c2)OCO3)CCC/C1=C/c1ccc2c(c1)OCO2 | 4.5µM | – | – | – | –
CCN1C(=O)C2(c3ccccc31)c1c(oc3ccc(F)cc3c1=O)C(=O)N2CCCOC (centres undefined) | – | – | – | · | ·
O=C1Nc2ccccc2/C1=N\N=C\c1ccc(O)c(O)c1 | 4.5µM | – | ? | – | 7.9µM
Cc1ccc(C(CC(=O)Nc2cc(C)cc(C)c2)N2Cc3ccccc3C2=O)cc1 (centres undefined) | – | – | – | · | ·
